Rows were chosen to be rich in hits. Some 12% of all compounds tested hit in one or more screens of this group.
Arbovirus inh: arbovirus infection inhibition | AID 1251 | arbovirus infection cell-based antiviral screen | hit rate 0.37% among 200,000 | inhibition, % at 10 µM; in the data active = inhibition above about 30%
WT yeast gro inh: growth inhibition of WT yeast, mitochondrial fusion screen | mitochondrial fusion phenotypic screen, WT strain | inhibition, % at 10 µM | hit rate 2.1% among 190,000 | AID 1362; in the data active = inhibition above about 58%; tested in S. cerevisiae
Lmaj promast: inhibitors of Leishmania major promastigote growth; Leishmania major promastigotes, resazurin fluorescence viability; AID 1063; hit rate 9% among 200,000; inhibition, % at 10 µM; in the data active = inhibition above about 50%;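 note: promastigotes grown with compound for 44 hours at 28 °C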
CHOP inh: inhibitors of CHOP induction in ER stress response; inhibition, % at 10 µM; AID 2732; CHO-K1 CHOP-promoter luciferase, tunicamycin-induced, 15-18 h; hit rate 3.8% among 220,000;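 active = compounds that reduced the stress-induced luciferase reporter signal by more than about 70% of percent inhibition, limit read from the data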
Of the large screens only hits and unclear results are named; the others gave an inactive call.

COCCn1nnnc1C(c1cccs1)N1CCN(c2nc3ccccc3s2)CC1 (centres undefined)	Lmaj promast 94.8
CC1(c2ccc(Cl)cc2Cl)OCC(Cn2ccnc2)O1 (centres undefined)	WT yeast gro inh 72.6
CC1=NN(c2ccccc2)C(=O)/C1=C\C=C\c1ccccc1	none (no result: Arbovirus inh, WT yeast gro inh, Lmaj promast)
Cc1nc(C(F)(F)F)ccc1C(=O)N1CCCCC1	none (no result: Arbovirus inh, WT yeast gro inh, Lmaj promast)
CN(CC(=O)NC1CCCCCCC1)S(=O)(=O)c1cnc[nH]1	none
Cc1cc(C)cc(Oc2nc(C(F)(F)F)nc3ccccc23)c1	CHOP inh 72
CC(=O)N1CC=CC1(C)C(=O)O (centres undefined)	none
CC(C)OP(=O)(OC(C)C)/C(C=O)=N\Nc1ccc([N+](=O)[O-])cc1	none (no result: Arbovirus inh, WT yeast gro inh, Lmaj promast)
CS(=O)(=O)N(CC(=O)Nc1ccccc1Sc1ccccc1)c1ccc(F)cc1	Lmaj promast 75.7
Cc1[nH]c2ccccc2c1/C=N/Nc1ccc([N+](=O)[O-])cc1S(=O)(=O)Nc1ccc(Cl)cc1	Lmaj promast 95
COc1ccc(N(CC(=O)Nc2cc(OC)ccc2OC)S(=O)(=O)c2c(C)nn(C)c2C)cc1	Lmaj promast 100
Cc1cc(C)n(-c2nnc(C)n2/N=C/c2ccccc2OCc2ccccc2Cl)n1	none
CCn1nc(C)c(/C=C2\CCCC3=C2OC(N)=C(C#N)C3c2c(C)nn(CC)c2C)c1C (centres undefined)	none
N#CCSc1nc2c(sc(=S)n2Cc2ccco2)c(=O)n1-c1ccc(F)cc1	Lmaj promast 95.5
Clc1cccc(Cl)c1Cn1cnc2c(N3CCCCCC3)ncnc21	WT yeast gro inh 75, CHOP inh 76
Cc1cccc(OCCCSc2nc3ccc(C)cc3[nH]2)c1	WT yeast gro inh 82
COc1cc2ccccc2cc1C(=O)NCC(c1cccs1)N(C)C (centres undefined)	none
Cc1ccccc1NC(=O)CSc1ccc(-c2ccco2)nn1	none
Fc1ccc(-n2nnc(-c3cccnc3)n2)cc1	none
NS(=O)(=O)c1ccc(CNC(=O)C2(c3ccc(Cl)cc3)CC2)cc1	Lmaj promast 85
Cc1cccc(N2CCN(C(=O)C3COc4ccccc4O3)CC2)c1C (centres undefined)	Arbovirus inh 36
COc1ccc(C(C)(C)C)cc1NC(=O)c1cc(S(=O)(=O)N(C)C)ccc1N1CCCC1	none
CCOC(=O)C1=C(CC)OC(N)=C(C#N)C1c1ccc(OC)c(C)c1OC (centres undefined)	none
O=c1[nH]c2ccc(Br)cc2c(-c2ccccc2)c1N1CCOCC1	CHOP inh 77
Cc1ccc(C(=O)Nc2ccccc2SCC2CSc3nc4ccccc4c(=O)n32)cc1 (centres undefined)	Arbovirus inh 42, Lmaj promast 50
COC(=O)c1cc(NC(=O)Nc2cc(OC)ccc2OC)cc(C(=O)OC)c1	CHOP inh 77.7
CCS(=O)(=O)N1CCN(Cc2c[nH]c3ccccc23)CC1	none
Cc1ccccc1Nc1nc(-c2cccnc2)nc2ccccc12	Lmaj promast 78
N/C(=N\OC(=O)c1cc(Br)ccc1Cl)c1ccccn1	none
Cn1c(=O)c2[nH]c(N=Nc3ccc(N)cc3N)nc2n(C)c1=O	none (no result: Arbovirus inh, WT yeast gro inh, Lmaj promast)
COc1ccc(/C=N\NC(=O)C2=NNC(=O)C2C)cc1 (centres undefined)	none
CCCCSc1nnc([C@H](C)NC(=O)OC(C)(C)C)o1	none
O=C(c1cccs1)N(Cc1nc2sc3c(c2c(=O)[nH]1)CCCC3)C1CCCC1	WT yeast gro inh 61
CCSc1nnc(NC(=O)C2CCN(S(=O)(=O)c3c(C)c(C)cc(C)c3C)CC2)s1	CHOP inh 77.9
CCn1c(=O)c(C(=O)NNS(=O)(=O)c2ccc(C)cc2)c(O)c2ccccc21	Lmaj promast 58.9
COc1cc2c(cc1OC)CN(c1nc(CN3CCCCC3)nc3sc4c(c13)CCCC4)CC2	Lmaj promast 99
Cc1ccc(NC(=O)c2nn(C34CC5CC(CC(C5)C3)C4)cc2[N+](=O)[O-])cc1	Lmaj promast 59
Cc1ccc(C)c2sc(NC(=O)c3nc4ccccc4s3)nc12	none
Cc1ccc2c(C)c(C(=O)N(Cc3cccs3)C3CCS(=O)(=O)C3)oc2c1 (centres undefined)	Lmaj promast 87.9
O=C(/C=C/c1ccc(Cl)cc1)c1cccnc1	Lmaj promast 100
